Data taken from PubChem BioAssay.
Calls of active or inactive are those of the source.

How the values were obtained:
[1] = system: Plasmodium falciparum Sir2 (PF13_0152, Sir2A); assay: pfSir2 binders on small-molecule microarrays, primary screen, biochemical, small-molecule microarray, 635 nm fluorescence (AID 1098); conditions: small-molecule microarray binding, fluorescence 635 nm; higher = more signal;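 further: score merges spot fluorescence intensity with its signal-to-noise ratio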
[2] = small-molecule microarray binders of probe aDKK1, primary screen, biochemical, biotinylated probe, 635/667 nm fluorescence (AID 1099); conditions: higher = more signal;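 further: score merges 667nm spot fluorescence with signal to noise across triplicate slides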
[3] = small-molecule microarray binders of probe aCHRDL2, primary screen, biochemical, biotinylated probe, 635/667 nm fluorescence (AID 1100); conditions: higher = more signal
[4] = splicing luciferase reporter signal modulators, primary screen, spliceosome inhibition project, cell-based, HEK293, splice +/- reporter (AID 1101); conditions: luminescence, 24 h, higher = more signal, called active from +8 up or from −8 down;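 further: HEK293 cells carrying a splicing-competent luciferase reporter gene; test concentration not given here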
[5] = molecular target: Fibroblast growth factor 10 (Homo sapiens) (UniProt O15520); assay: FGF10 binders on small-molecule microarrays, primary screen, biochemical, small-molecule microarray, 635 nm fluorescence (AID 1102); conditions: FGF10 binding, fluorescence 635 nm, higher = more signal
[6] = system: glycogen synthase kinase-3 (GSK3A per assay name; protocol says GSK3B); assay: GSK3 binders on small-molecule microarrays, primary screen, biochemical, small-molecule microarray, 635 nm fluorescence, GSK3A (AID 1103); conditions: small-molecule microarray binding, fluorescence 635 nm; higher = more signal; further: the record names both GSK3A and GSK3B
[7] = molecular target: Epidermal growth factor receptor (Homo sapiens) (UniProt P00533); assay: EGFR binders on small-molecule microarrays, primary screen, biochemical, small-molecule microarray, 635 nm fluorescence (AID 1104); conditions: EGFR binding, higher = more signal;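 further: score merges 667 nm emission intensity with spot signal to noise over triplicate slides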
[8] = molecular target: Follistatin-related protein 3 (Homo sapiens) (UniProt O95633); assay: FSTL3 binders on small-molecule microarrays, primary screen, biochemical, small-molecule microarray, 635 nm fluorescence (AID 1105); conditions: FSTL3 binding, higher = more signal;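 further: score merges emission near 667 nm and signal to noise per printed spot across three slides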
[9] = molecular target: Dickkopf-related protein 1 (Homo sapiens) (UniProt O94907); assay: DKK1 binders on small-molecule microarrays, primary screen, biochemical, small-molecule microarray, 635 nm fluorescence scan (AID 1106); conditions: DKK1 binding, higher = more signal;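 further: score merges emission near 667 nm with signal to noise over three replicate slides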
[10] = system: Inhibin beta A chain (activin A); assay: INHBA (activin A) binders on microarrays, primary screen, biochemical, small-molecule microarray, 635 nm fluorescence scan (AID 1107); conditions: small-molecule microarray binding, higher = more signal;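 further: mouse activin A protein probed at 4.33 µg/mL on printed slides; score merges bound-protein fluorescence near 667 nm with spot signal-to-noise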
[11] = system: Human papillomavirus type 1a protein E7 (residues 44-93); assay: HPV1a E7 fragment binders on microarrays, primary screen, biochemical, small-molecule microarray, residues 44-93, 635 nm fluorescence (AID 1108); conditions: small-molecule microarray binding, fluorescence 635 nm; higher = more signal;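 further: E7 fragment applied at 1 µg/mL in TBST for 1 h at 4 C; score combines spot fluorescence with its signal to noise ratio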
[12] = modulators of HCV replicon luciferase signal, primary screen, HCV replication inhibitor project, Huh7 cells, luciferase reporter (AID 1109); conditions: 48 h, higher = more signal;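 further: huh7 hepatoma cells harbouring a luciferase neomycin HCV replicon reporter; luciferase luminescence as measure of HCV replicon replication; test concentration not given here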
[13] = molecular target: Left-right determination factor 2 (Homo sapiens) (UniProt O00292); assay: LEFTY2 binders on small-molecule microarrays, primary screen, biochemical, small-molecule microarray, 635 nm fluorescence scan (AID 1110); conditions: LEFTY2 binding, higher = more signal
[14] = molecular target: Calmodulin-1 (Homo sapiens) (UniProt P0DP23); assay: CALM1 binders on microarrays, EGTA buffer, profiling panel, biochemical, small-molecule microarray, Cy5-labelled CALM1 (AID 1111); conditions: Cy5-CALM1 binding fluorescence, higher = more signal;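 further: labelled calmodulin applied in Tris saline Tween buffer holding calcium plus EGTA and DTT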
[15] = molecular target: Calmodulin-1 (Homo sapiens) (UniProt P0DP23); assay: calcium-bound CALM1 binders on microarrays, profiling panel, artefact control for SMM control-protein annotation, biochemical, small-molecule microarray, Cy5-labelled CALM1, plus calcium (AID 1112); conditions: Cy5-CALM1 binding fluorescence, higher = more signal;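 further: score merges spot fluorescence with signal to noise from triplicate slides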
[16] = small-molecule microarray binders of probe aWnt5a, primary screen, biochemical, biotinylated probe, 635/667 nm fluorescence (AID 1113); conditions: higher = more signal;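 further: score merges 667 nm fluorescence intensity with signal-to-noise per printed feature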
[17] = small-molecule microarray binders of probe aShh, primary screen, biochemical, biotinylated probe, 635/667 nm fluorescence (AID 1114); conditions: higher = more signal;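 further: probe is biotin-labelled aShh protein from a stem cell growth factor screen; measures binding of labelled protein to compounds printed on the slide; score merges feature fluorescence at 667 nm with signal-to-noise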
[18] = small-molecule microarray binders of probe aNog, primary screen, biochemical, biotinylated probe, 635/667 nm fluorescence (AID 1115); conditions: higher = more signal;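 further: probe is biotinylated aNog protein used at 0.15 µg/mL for 1 h at 4 C; z-score combines 667 nm fluorescence of each spot with its signal to noise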
[19] = molecular target: Torsin-1A-interacting protein 1 (Homo sapiens) (UniProt Q5JTV8); assay: LAP1 binders from COS7 cell lysate, primary screen, small-molecule microarray, 635/667 nm fluorescence (AID 1116); conditions: COS7-hLAP1 lysate binding, 635 nm fluorescence, higher = more signal
[20] = molecular target: Alpha-bungarotoxin (Bungarus multicinctus) (UniProt P60615); assay: alpha-bungarotoxin binders on microarray, profiling panel, artefact control for SMM control protein annotation, biochemical, small-molecule microarray, Alexa647 label, 635/667 nm fluorescence (AID 1117); conditions: alpha-BTX-A647 binding fluorescence, higher = more signal
Alpha-bungarotoxin (Bungarus multicinctus), sequence (P60615 whole entry, looked up): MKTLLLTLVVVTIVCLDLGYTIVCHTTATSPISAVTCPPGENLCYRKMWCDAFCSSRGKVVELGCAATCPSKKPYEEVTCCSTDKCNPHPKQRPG

Left-right determination factor 2 (Homo sapiens), sequence (O00292 whole entry, looked up): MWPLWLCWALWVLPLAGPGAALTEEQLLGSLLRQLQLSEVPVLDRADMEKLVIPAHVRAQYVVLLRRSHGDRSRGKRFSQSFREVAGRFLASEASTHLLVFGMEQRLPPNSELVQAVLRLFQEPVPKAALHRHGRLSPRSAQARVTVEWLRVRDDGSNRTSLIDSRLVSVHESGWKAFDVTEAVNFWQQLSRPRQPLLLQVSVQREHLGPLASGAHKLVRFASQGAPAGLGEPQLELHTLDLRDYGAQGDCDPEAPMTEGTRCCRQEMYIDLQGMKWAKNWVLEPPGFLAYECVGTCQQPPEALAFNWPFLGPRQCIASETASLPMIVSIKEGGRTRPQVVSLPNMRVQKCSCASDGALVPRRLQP
Torsin-1A-interacting protein 1 (Homo sapiens), sequence (Q5JTV8 whole entry, looked up): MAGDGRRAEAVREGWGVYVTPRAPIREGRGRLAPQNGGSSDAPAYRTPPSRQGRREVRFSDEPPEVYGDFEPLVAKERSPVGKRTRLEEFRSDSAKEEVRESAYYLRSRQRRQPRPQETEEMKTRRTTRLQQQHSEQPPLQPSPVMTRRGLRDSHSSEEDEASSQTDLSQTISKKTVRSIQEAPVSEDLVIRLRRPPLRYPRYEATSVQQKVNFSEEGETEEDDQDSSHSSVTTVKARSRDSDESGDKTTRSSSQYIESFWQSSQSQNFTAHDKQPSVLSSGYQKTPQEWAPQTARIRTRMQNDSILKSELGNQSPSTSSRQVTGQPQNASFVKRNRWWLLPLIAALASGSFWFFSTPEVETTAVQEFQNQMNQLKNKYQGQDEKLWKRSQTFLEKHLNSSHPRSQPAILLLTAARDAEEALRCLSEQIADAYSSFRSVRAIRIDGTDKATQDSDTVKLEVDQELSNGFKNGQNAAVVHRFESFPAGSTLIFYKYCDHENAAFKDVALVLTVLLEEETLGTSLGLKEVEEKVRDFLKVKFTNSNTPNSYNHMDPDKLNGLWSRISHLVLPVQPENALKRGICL
Dickkopf-related protein 1 (Homo sapiens), sequence (O94907 whole entry, looked up): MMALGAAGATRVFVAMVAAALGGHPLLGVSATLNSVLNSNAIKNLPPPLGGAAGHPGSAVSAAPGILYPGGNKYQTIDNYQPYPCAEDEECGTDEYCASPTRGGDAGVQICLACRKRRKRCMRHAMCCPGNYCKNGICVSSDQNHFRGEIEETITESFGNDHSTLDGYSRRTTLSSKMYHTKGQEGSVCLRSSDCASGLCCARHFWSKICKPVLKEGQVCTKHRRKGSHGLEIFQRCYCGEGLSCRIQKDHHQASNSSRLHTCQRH
Follistatin-related protein 3 (Homo sapiens), sequence (O95633 whole entry, looked up): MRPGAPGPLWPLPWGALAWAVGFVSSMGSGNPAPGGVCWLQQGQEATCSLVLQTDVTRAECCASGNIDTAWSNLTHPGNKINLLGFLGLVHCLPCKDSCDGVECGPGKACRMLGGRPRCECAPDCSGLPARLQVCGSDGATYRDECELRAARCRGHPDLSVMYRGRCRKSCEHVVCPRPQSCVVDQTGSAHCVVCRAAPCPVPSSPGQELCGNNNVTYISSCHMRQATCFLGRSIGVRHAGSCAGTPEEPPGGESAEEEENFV
Fibroblast growth factor 10 (Homo sapiens), sequence (O15520 whole entry, looked up): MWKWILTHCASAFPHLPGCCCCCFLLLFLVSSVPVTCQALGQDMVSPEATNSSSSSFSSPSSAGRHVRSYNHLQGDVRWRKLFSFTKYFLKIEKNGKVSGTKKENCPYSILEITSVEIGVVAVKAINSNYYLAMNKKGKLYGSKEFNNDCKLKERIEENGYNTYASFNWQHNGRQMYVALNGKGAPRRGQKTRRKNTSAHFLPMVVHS
Epidermal growth factor receptor (Homo sapiens), sequence (P00533 whole entry, looked up): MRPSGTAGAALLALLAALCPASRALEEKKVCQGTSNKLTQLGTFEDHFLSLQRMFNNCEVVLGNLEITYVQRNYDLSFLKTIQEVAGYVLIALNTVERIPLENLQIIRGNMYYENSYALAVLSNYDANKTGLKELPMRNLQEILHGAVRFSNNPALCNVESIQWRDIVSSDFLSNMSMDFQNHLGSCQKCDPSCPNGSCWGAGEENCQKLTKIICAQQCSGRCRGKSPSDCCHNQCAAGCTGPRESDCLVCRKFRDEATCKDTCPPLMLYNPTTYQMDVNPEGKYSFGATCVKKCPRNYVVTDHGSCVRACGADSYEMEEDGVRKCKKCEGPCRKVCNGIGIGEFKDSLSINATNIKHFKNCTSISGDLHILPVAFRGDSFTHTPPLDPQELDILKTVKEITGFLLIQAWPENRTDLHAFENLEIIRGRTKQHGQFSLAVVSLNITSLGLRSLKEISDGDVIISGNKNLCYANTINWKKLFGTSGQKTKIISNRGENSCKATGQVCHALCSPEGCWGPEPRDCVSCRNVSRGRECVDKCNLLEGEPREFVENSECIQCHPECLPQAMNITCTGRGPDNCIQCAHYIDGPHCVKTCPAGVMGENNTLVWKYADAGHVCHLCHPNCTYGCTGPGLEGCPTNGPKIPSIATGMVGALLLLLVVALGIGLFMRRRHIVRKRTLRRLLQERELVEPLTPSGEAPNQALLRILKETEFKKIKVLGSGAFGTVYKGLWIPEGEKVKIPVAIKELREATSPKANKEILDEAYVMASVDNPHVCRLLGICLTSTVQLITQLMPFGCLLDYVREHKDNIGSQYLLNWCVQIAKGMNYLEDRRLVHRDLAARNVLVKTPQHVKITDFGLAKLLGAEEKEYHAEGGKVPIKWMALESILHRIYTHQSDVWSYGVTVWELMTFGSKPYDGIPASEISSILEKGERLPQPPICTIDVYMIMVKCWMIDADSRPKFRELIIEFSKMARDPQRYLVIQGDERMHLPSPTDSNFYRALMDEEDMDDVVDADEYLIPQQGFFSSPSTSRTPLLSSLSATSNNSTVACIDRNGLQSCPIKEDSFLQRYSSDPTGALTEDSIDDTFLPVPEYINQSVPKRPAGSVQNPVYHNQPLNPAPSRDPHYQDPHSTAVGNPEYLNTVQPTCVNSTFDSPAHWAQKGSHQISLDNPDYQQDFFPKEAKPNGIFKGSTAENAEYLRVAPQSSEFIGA

Structure (SMILES) | composite z-score [1] | composite z-score [2] | composite z-score [3] | z-score [4] | composite z-score [5] | composite z-score [6] | composite z-score [7] | composite z-score [8] | composite z-score [9] | composite z-score [10] | composite z-score [11] | z-score [12] | composite z-score [13] | composite z-score [14] | composite z-score [15] | composite z-score [16] | composite z-score [17] | composite z-score [18] | composite z-score [19] | composite z-score [20]
CC=CC(O)C1C=CC2C(=O)NC(=O)C2N1Nc1ccccn1 (stereo not given) | 0.733 | -0.0419 | -0.185 | 1.12 (inactive) | 0.22 | 0.717 | 0.673 | 0.6 | 0.697 | 1.25 | 0.434 | 0.634 | 0.44 | -0.242 | -1.1 | -0.254 | -0.0211 | 0.342 | 0.372 | 0.439
Cc1ccc(S[C@]2(C(=O)NCc3ccccc3)CC(=O)N(Cc3cc(C(F)(F)F)cc(C(F)(F)F)c3)[C@@H]2c2ccc(CO)cc2I)cc1 | -0.466 | 0.664 | 1.22 | -1.21 (inactive) | -1.31 | -0.714 | -1.78 | -0.203 | -1.54 | 1.02 | -0.262 | -0.861 | -1.24 | -0.36 | 0.585 | -0.228 | -0.319 | -0.216 | 0.0893 | -1.05
CCOC(=O)C[C@H]1[C@H](OC(=O)c2cc3ccccc3oc2=O)[C@@H](NC(=O)c2ccc3ccccc3c2)c2cc(OCCCO)ccc2N1C(=O)Cc1ccc(OC)cc1 | 0.571 | -0.0385 | -0.0886 | -0.239 (inactive) | 0.576 | 0.162 | 0.34 | 1.18 | 0.427 | 0.237 | 1.16 | -1.6 | 0.763 | 0.31 | -0.239 | -0.0648 | 0.0588 | -0.0047 | 0.546 | 0.259
CS(=O)(=O)CCOC(=O)C1=CC(CCCO)=CC(C2CC2)N(Cc2cccc(OC(F)(F)F)c2)C=C1C(=O)OCCS(C)(=O)=O (stereo not given) | 1.09 | 0.0231 | -0.0768 | 0.155 (inactive) | 0.039 | 0.306 | -0.0252 | 0.054 | -0.325 | 0.911 | 1.3 | -1.63 | -0.022 | 0.238 | 0.478 | -0.0643 | -0.0243 | 0.576 | 1.9 | 0.0358
CCOC(=O)C=Cc1ccccc1O | 0.109 | -0.0604 | 0.329 | -1.74 (inactive) | 0.278 | 0.513 | 0.363 | 0.435 | -0.0242 | 0.75 | 1.22 | -2.36 | 0.233 | -0.166 | -0.72 | -0.0462 | 0.151 | -0.0381 | 0.0446 | 0.377
O=C1N(CCS(=O)(=O)c2ccccc2)Cc2ccccc2[C@@H]2OC(c3ccc(OCCCO)cc3)=N[C@]12CCS(=O)(=O)c1ccccc1 | 1.14 | 0.846 | 0.788 | -0.42 (inactive) | 1.46 | 1.32 | 0.89 | 1.48 | 1.46 | 1.22 | 1.48 | -0.0756 | 1.14 | 1.23 | -0.104 | 0.104 | 0.0898 | 0.445 | 1.72 | 0.821
Cc1ccc(N2C(=O)c3ccccc3[C@](C)(C(=O)NCc3ccccc3)[C@@H]2c2ccc(CO)cc2)nc1 | 1.39 | 0.499 | 0.615 | -0.0691 (inactive) | 0.0497 | -0.341 | -0.219 | -0.192 | 0.381 | 1.21 | -0.192 | 0.478 | -0.0146 | -0.416 | -0.497 | 0.0079 | -0.0837 | -0.108 | 0.263 | -0.3
C=CCNC(=O)[C@H]1[C@@H]2C(=O)O[C@@H](c3ccccc3)[C@@H](c3ccccc3)N2[C@@H](c2ccc(O)cc2)[C@]12C(=O)N(C(=O)OCCOC)c1ccc(C#CCC(C(=O)OC)C(=O)OC)cc12 | 1.37 | 0.119 | 0.236 | 0.173 (inactive) | 1.1 | 1.19 | 0.564 | 0.914 | 0.641 | 0.23 | 1.07 | -1.53 | 0.798 | 1.5 | 0.475 | -0.147 | -0.154 | 0.0213 | 1.48 | 0.201
C[C@@]12COC[C@]13C=C(Br)[C@H](C2)[C@@]1(CO1)C3=O | -0.363 | -0.101 | 0.262 | -0.374 (inactive) | -0.732 | -1.02 | -0.886 | -0.449 | -0.614 | 0.701 | -2.3 | -2.64 | -0.777 | -0.66 | -0.691 | -0.176 | -0.214 | -0.256 | -1.17 | -0.455
CCCNC(=O)[C@@]1(C)c2ccccc2C(=O)N(Cc2ccccc2)[C@H]1c1ccc(CO)cc1 | 0.956 | 0.74 | 0.963 | 1.34 (inactive) | 0.391 | -0.136 | -1.54 | -0.487 | -0.766 | -0.765 | 0.391 | 0.398 | -0.626 | -0.0596 | 0.095 | -0.197 | -0.0421 | -0.378 | 0.78 | -0.612
COC(=O)[C@@]1(Cc2ccc(OC)cc2)[C@H]2c3cc(C(=O)N4CCCC4)n(Cc4ccc(OC(F)(F)F)cc4)c3C[C@H]2CN1C(=O)c1ccccc1 | 0.858 | 1.15 | 1.1 | -0.886 (inactive) | 0.717 | -0.5 | -0.0407 | 0.598 | -0.414 | 0.891 | -0.0023 | -2.48 | -0.251 | 1.72 | 1.13 | 0.402 | 0.358 | 1.65 | -0.401 | 1.25
